# Measurements taken from PubChem BioAssay (Tox21).
# Results filed as inconclusive are left out. Values without a mark were called inactive. Activity calls are given as the source filed them. The call rests on the fitted dose curve; in most records, active means well fitted activation curve with a large enough effect in the repeat runs; inconclusive means weak or mixed curves; inactive means flat fitted curve, though single readings scatter.
# Assay: A CellTox Green Cytotoxicity Assay to monitor cytotoxicity in HepG2 cells - 8 hour (AID 1224890); further: nearly all actives have a fitted effect of over 45% in size
# Details: CellTox Green fluorescence; series mostly up to 76.8 µM; cytotoxicity increase: at the top concentration
# Description: National Center for Advancing Translational Sciences [NCATS]
# NIH Chemical Genomics Center [NCGC]
# U.S. Environmental Protection Agency [EPA]
# National Institutes of Environmental Health Sciences [NIEHS]
# National Toxicology Program [NTP]
# Cell-based models are critical for drug discovery. Determining the natural cytotoxic effects resulting from test compounds is an essential research activity. A CellTox Green Cytotoxicity Assay to monitor cytotoxicity in real time of continues cell culture during 40 hours of the compound treatment was used to screen Tox21 10K library compounds in HepG2 cells. CellTox Green Cytotoxicity Assay is a nonlytic, homogeneous, biofluorescent method to measure cytotoxicity in cell culture after experimental manipulation. The assay system uses a proprietary asymmetric cyanine dye that is excluded from viable cells but preferentially stains the dead cell's DNA. […] Viable cells produce no appreciable increases in fluorescence. Therefore, the fluorescence signal produced by the binding interaction with dead cell DNA is proportional to cytotoxicity.
# The mixture of HepG2 cell suspension and reagents were dispensed at 600cells/6 ul/well in 1536-well tissue culture treated black solid bottom plates using a Multidrop dispenser. After the assay plates were incubated at a 37 C/5% CO2 incubator for 5 hours, 23 nL of compounds dissolved in DMSO, positive and negative controls was transferred to the assay plate by a pintool work station. The plates were incubated at 37 C for 40 hours. The fluorescence intensity were measured at 0h, 8h, 16h, 24h, 32h and 40h time points using ViewLux plate reader during compound treatment.
# On the % scale 0 is the no-effect control and ±100 the full control effect.
Compound,cytotoxicity increase,Potency
CCCC(C)C1(CC)C(=O)N=C(S)NC1=O (stereo not given),-5.97% [at 35.3 µM],
C(COCC1CO1)OCC1CO1 (stereo not given),5.13%,
ClC1=C(Cl)C2(Cl)C(CBr)CC1(Cl)C2(Cl)Cl (stereo not given),-12.6% [at 35.3 µM],
CCCOC(=O)c1cncn1C(C)c1ccccc1 (stereo not given),0.115% [at 35.3 µM],
CC(C)(C)NC[C@H](O)c1ccc(O)cc1Cl,8.16% [at 35.3 µM],
CCOP(=S)(OCC)SCCl,2.56%,
Cc1ccc2cc(C)ccc2c1,0.829%,
CCC(C(N)=O)N1CCCC1=O (stereo not given),23.8% [at 35.3 µM],
CC(C)(O)C(Cl)(Cl)Cl,-0.607% [at 35.3 µM],
Cc1cc(OC(=O)N(C)C)nn1C(=O)N(C)C,-9.61%,
O=C(NC(O)C(Cl)(Cl)Cl)NC(O)C(Cl)(Cl)Cl (stereo not given),-2.17% [at 35.3 µM],
Brc1c(Br)c(Br)c(Br)c(Br)c1Br,-4.76% [at 6.97 µM],
C[C@]12C=CC(=O)C=C1CC[C@@H]1[C@@H]2CC[C@@]2(C)[C@H]1CC[C@]2(C)O,-2.67% [at 35.3 µM],
C=C(Cl)CCl,-6.05%,
O=P(O)(O)CN(CP(=O)(O)O)CP(=O)(O)O,,inactive
CC(C)(N)Cc1ccccc1Cl,2.39% [at 35.3 µM],
O=C(O)C(Cl)Br (stereo not given),-0.522%,
CCCCCCC1CCOC1=O (stereo not given),3.94%,
O=C(O)c1c(Cl)ccc2cc(Cl)cnc12,-5.19%,
CCOc1cc(OP(=S)(OC)OC)nc(CC)n1,4.76%,

Compound,cytotoxicity increase,Potency
N#CN,-14.8% [at 200 µM],
CCCCOC(C)=O,-2.66%,
CC(=O)CN(CC(C)=O)N=O,4.26%,
CC(C)(C)C(=O)Cl,-10.4%,
O=P(O)(O)c1ccccc1,-18.6%,
COc1ccc2c(C(=O)c3ccc(Cl)cc3)c(C)n(CC(=O)O)c2c1,-16.3% [at 35.3 µM],
CN(C)C1CCCCC1,3.41%,
Clc1nc(Cl)nc(Nc2ccccc2Cl)n1,-0.0728%,
CC(C)C(C)(N)C#N (stereo not given),-6.6%,
CCC(=O)OC1(c2ccccc2)CCN(C)CC1,-0.195%,
CC[C@H](N)c1ccccc1,-9.06%,
CCCC[N+](=O)[O-],1.92%,
C=CC1(C)OC(=O)N(c2cc(Cl)cc(Cl)c2)C1=O (stereo not given),,inactive
O=CCCl,-6.89%,
CN(C)C(=O)Oc1cc(OC(=O)N(C)C)cc(C(O)CNC(C)(C)C)c1 (stereo not given),0% [at 35.3 µM],
CN=CNc1ccc(C)cc1C,1.06%,
CN1COCN(Cc2cnc(Cl)s2)/C1=N\[N+](=O)[O-],-6.96%,
COC[C@@H](NC(C)=O)C(=O)NCc1ccccc1,-10.6% [at 35.3 µM],
NC(=O)CS(=O)C(c1ccccc1)c1ccccc1 (stereo not given),-8.79% [at 35.3 µM],
CCc1ccc(C2CCNCC2)cc1,-13.8% [at 35.3 µM],
